{
  "source": "PubChem BioAssay (EPA / NIEHS)",
  "note": "The source made the active and inactive calls. The calls were made as follows: active = hit-call score of the fitted dose curve at least 0.9, where 1 is the maximum; inactive = score below 0.9.",
  "data": [
    {"read-out": "Pro-epidermal growth factor (Homo sapiens) (UniProt P01133)", "assay": "LTEA_HepaRG_EGF: Life Technologies and Expression Analysis (LTEA) Assay for Epidermal growth factor (EGF) using HepaRG (AID 2283489)", "conditions": "mRNA level, 48 h; actives raise or lower the signal", "method_in_brief": "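qRT-PCR readout of EGF transcript after 48 h chemical exposure of HepaRG cells; eight concentrations from 100 uM down in half-log steps, duplicate wells, 0.5% DMSO vehicle. Bidirectional curve fitting against DMSO baseline.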", "values": [
      {"smiles": "CCCCCCCCCCCCN1CCCC1=O", "outcome": "inactive"},
      {"smiles": "CC#C[C@]1(O)CC[C@H]2[C@@H]3CCC4=CC(=O)CCC4=C3[C@@H](c3ccc(N(C)C)cc3)C[C@@]21C", "AC50": "4.48 µM (active)"},
      {"smiles": "CCCCCCCCCCCCc1ccccc1S(=O)(=O)O", "AC50": "50 µM (active)"},
      {"smiles": "CCCCCCCCCCCCCCCS(=O)(=O)Oc1ccccc1", "outcome": "inactive"},
      {"smiles": "CCCCOCCO", "outcome": "inactive"},
      {"smiles": "CCCCCCCCC(=O)O", "outcome": "inactive"},
      {"smiles": "CC(=O)CC(C)(C)O", "outcome": "inactive"},
      {"smiles": "CCC(C)(C)C1CCC(O)CC1", "note": "(stereo not given)", "outcome": "inactive"},
      {"smiles": "CC(C)CCCCCCOC(=O)CCCCC(=O)OCCCCCCC(C)C", "outcome": "inactive"},
      {"smiles": "CCCCCCCC(=O)O", "outcome": "inactive"},
      {"smiles": "COC(=O)CCCCC(=O)OC", "outcome": "inactive"},
      {"smiles": "C#C[C@]1(O)CC[C@H]2[C@@H]3CCC4=CC(=O)CC[C@@H]4[C@H]3CC[C@@]21C", "AC50": "22.9 µM (active)"},
      {"smiles": "OCCC(F)(F)C(F)(F)C(F)(F)C(F)(F)C(F)(F)C(F)(F)F", "outcome": "inactive"},
      {"smiles": "C[C@@H]1C[C@H]2[C@@H]3CCC4=CC(=O)C=C[C@]4(C)[C@@]3(F)[C@@H](O)C[C@]2(C)[C@@]1(O)C(=O)COP(=O)(O)O", "outcome": "inactive"},
      {"smiles": "CCOC(=O)CC(O)(CC(=O)OCC)C(=O)OCC", "outcome": "inactive"},
      {"smiles": "NC(=O)N1C(=O)C(C(=O)c2cc(Cl)cs2)c2cc(F)c(Cl)cc21", "note": "(stereo not given)", "AC50": "50 µM (active)"},
      {"smiles": "COCC(C)OCC(C)O", "note": "(stereo not given)", "outcome": "inactive"},
      {"smiles": "CC[C@H](C)[C@@H](C(=O)O)n1sc2ccccc2c1=O", "outcome": "inactive"},
      {"smiles": "Nc1cccc2c(N)cccc12", "outcome": "inactive"},
      {"smiles": "OC1CCCCC1", "outcome": "inactive"},
      {"smiles": "COc1ccc([N+](=O)[O-])cc1N", "outcome": "inactive"},
      {"smiles": "O=c1c(-c2ccc(O)cc2)coc2cc(O)ccc12", "outcome": "inactive"},
      {"smiles": "CCCOc1sc(C(=O)N2CCC(c3cc(CN)ccc3F)CC2)c(C)c1Br", "outcome": "inactive"},
      {"smiles": "CC1=C(/C=C/C(C)=C/C=C/C(C)=C/C(=O)O)C(C)(C)CCC1", "AC50": "28 µM (active)"},
      {"smiles": "CC(C)(C)CC(C)(C)c1ccc(O)c(-n2nc3ccccc3n2)c1", "AC50": "50 µM (active)"},
      {"smiles": "CC[C@H](c1ccc(O)cc1)[C@@H](CC)c1ccc(O)cc1", "outcome": "inactive"},
      {"smiles": "Cc1cc(CCN2CCN(c3nsc4ccccc34)CC2)cc2c1NC(=O)CC2(C)C", "outcome": "inactive"},
      {"smiles": "c1ccc2c(c1)ccc1ccccc12", "outcome": "inactive"},
      {"smiles": "CCCOC(=O)c1ccc(O)cc1", "outcome": "inactive"},
      {"smiles": "CCc1ccc(CCOc2ccc(CC3SC(=O)NC3=O)cc2)nc1", "note": "(stereo not given)", "outcome": "inactive"}
    ]},
    {"read-out": "Early growth response protein 1 (EGR1) transcription factor, EGR1 (gene 1958)", "assay": "LTEA_HepaRG_EGR1: Life Technologies and Expression Analysis (LTEA) Assay for Early growth response protein 1 (EGR1) transcription factor using HepaRG (AID 2283490)", "conditions": "mRNA level, 48 h; actives raise or lower the signal", "method_in_brief": "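Differentiated human HepaRG cells in serum-free induction medium were exposed in duplicate for 48 h to eight concentrations (top 100 uM, half-log steps) in 0.5% DMSO. EGR1 mRNA was quantified by qRT-PCR, normalized to ACTB, GAPDH and POLR2A, and fitted bidirectionally versus DMSO.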", "values": [
      {"smiles": "CCCCCCCCCCCCN1CCCC1=O", "outcome": "inactive"},
      {"smiles": "CC#C[C@]1(O)CC[C@H]2[C@@H]3CCC4=CC(=O)CCC4=C3[C@@H](c3ccc(N(C)C)cc3)C[C@@]21C", "AC50": "8.69 µM (active)"},
      {"smiles": "CC(C)(C)c1cccc(C(C)(C)C)c1O", "outcome": "inactive"},
      {"smiles": "CCCCCCCCCCCCc1ccccc1S(=O)(=O)O", "outcome": "inactive"},
      {"smiles": "CCCCCCCCCCCCCCCS(=O)(=O)Oc1ccccc1", "outcome": "inactive"},
      {"smiles": "CCCCOCCO", "outcome": "inactive"},
      {"smiles": "CCCCCCCCC(=O)O", "outcome": "inactive"},
      {"smiles": "CC(=O)CC(C)(C)O", "outcome": "inactive"},
      {"smiles": "CCC(C)(C)C1CCC(O)CC1", "note": "(stereo not given)", "outcome": "inactive"},
      {"smiles": "CC(C)CCCCCCOC(=O)CCCCC(=O)OCCCCCCC(C)C", "outcome": "inactive"},
      {"smiles": "CCCCCCCC(=O)O", "outcome": "inactive"},
      {"smiles": "COC(=O)CCCCC(=O)OC", "outcome": "inactive"},
      {"smiles": "C#C[C@]1(O)CC[C@H]2[C@@H]3CCC4=CC(=O)CC[C@@H]4[C@H]3CC[C@@]21C", "outcome": "inactive"},
      {"smiles": "OCCC(F)(F)C(F)(F)C(F)(F)C(F)(F)C(F)(F)C(F)(F)F", "outcome": "inactive"},
      {"smiles": "C[C@@H]1C[C@H]2[C@@H]3CCC4=CC(=O)C=C[C@]4(C)[C@@]3(F)[C@@H](O)C[C@]2(C)[C@@]1(O)C(=O)COP(=O)(O)O", "outcome": "inactive"},
      {"smiles": "CCOC(=O)CC(O)(CC(=O)OCC)C(=O)OCC", "outcome": "inactive"},
      {"smiles": "NC(=O)N1C(=O)C(C(=O)c2cc(Cl)cs2)c2cc(F)c(Cl)cc21", "note": "(stereo not given)", "AC50": "79.3 µM (active)"},
      {"smiles": "COCC(C)OCC(C)O", "note": "(stereo not given)", "outcome": "inactive"},
      {"smiles": "CC[C@H](C)[C@@H](C(=O)O)n1sc2ccccc2c1=O", "outcome": "inactive"},
      {"smiles": "Nc1cccc2c(N)cccc12", "outcome": "inactive"},
      {"smiles": "OC1CCCCC1", "outcome": "inactive"},
      {"smiles": "COc1ccc([N+](=O)[O-])cc1N", "outcome": "inactive"},
      {"smiles": "O=c1c(-c2ccc(O)cc2)coc2cc(O)ccc12", "outcome": "inactive"},
      {"smiles": "CCCOc1sc(C(=O)N2CCC(c3cc(CN)ccc3F)CC2)c(C)c1Br", "outcome": "inactive"},
      {"smiles": "CC1=C(/C=C/C(C)=C/C=C/C(C)=C/C(=O)O)C(C)(C)CCC1", "outcome": "inactive"},
      {"smiles": "CC(C)(C)CC(C)(C)c1ccc(O)c(-n2nc3ccccc3n2)c1", "outcome": "inactive"},
      {"smiles": "CC[C@H](c1ccc(O)cc1)[C@@H](CC)c1ccc(O)cc1", "AC50": "78.7 µM (active)"},
      {"smiles": "Cc1cc(CCN2CCN(c3nsc4ccccc34)CC2)cc2c1NC(=O)CC2(C)C", "outcome": "inactive"},
      {"smiles": "c1ccc2c(c1)ccc1ccccc12", "outcome": "inactive"},
      {"smiles": "CCCOC(=O)c1ccc(O)cc1", "outcome": "inactive"},
      {"smiles": "CCc1ccc(CCOc2ccc(CC3SC(=O)NC3=O)cc2)nc1", "note": "(stereo not given)", "AC50": "15.1 µM (active)"}
    ]},
    {"read-out": "Ezrin (EZR), EZR (gene 7430)", "assay": "LTEA_HepaRG_EZR: Life Technologies and Expression Analysis (LTEA) Assay for Ezrin (EZR) using HepaRG (AID 2283491)", "conditions": "mRNA level, 48 h; actives raise or lower the signal", "method_in_brief": "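EZR transcript levels came from Fluidigm qRT-PCR and were normalized to three housekeeping genes after 48 h chemical exposure of HepaRG cells. Dosing used an 8-point half-log series with a 100 uM top concentration in 0.5% DMSO, tested in duplicate; both directions were fitted versus vehicle.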", "values": [
      {"smiles": "CCCCCCCC(=O)O", "outcome": "inactive"},
      {"smiles": "CC1=C(/C=C/C(C)=C/C=C/C(C)=C/C(=O)O)C(C)(C)CCC1", "AC50": "0.495 µM (active)"},
      {"smiles": "CC(C)(C)CC(C)(C)c1ccc(O)c(-n2nc3ccccc3n2)c1", "outcome": "inactive"},
      {"smiles": "CCc1ccc(CCOc2ccc(CC3SC(=O)NC3=O)cc2)nc1", "note": "(stereo not given)", "AC50": "15.9 µM (active)"}
    ]}
  ]
}
